Out of some 360,000 compounds screened, about 11,000 (3.1%) were called active. Rule as the data show it: active = activity change below about -30%; inactive = the rest. The sample as a whole holds a higher share of actives than the screen did.
What follows are compounds tested against D(1A) dopamine receptor (Homo sapiens) (UniProt P21728) (assay: Antagonist of Human D 1 Dopamine Receptor: qHTS). Conditions: HEK293 TREx D1 cells, calcium flux, dopamine EC80; at 10 µM; hits give low values.
Procedure, shortened: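 After overnight tetracycline induction at 30 C, force-coupled D1 HEK293 cells took up a no-wash calcium dye at room temperature. Compounds were added and monitored 180 s, and the response to EC80 dopamine was then recorded.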
% is scaled to controls: 0 for no effect and ±100 for the full control effect.

Chain of D(1A) dopamine receptor (Homo sapiens) (P21728 whole entry, looked up): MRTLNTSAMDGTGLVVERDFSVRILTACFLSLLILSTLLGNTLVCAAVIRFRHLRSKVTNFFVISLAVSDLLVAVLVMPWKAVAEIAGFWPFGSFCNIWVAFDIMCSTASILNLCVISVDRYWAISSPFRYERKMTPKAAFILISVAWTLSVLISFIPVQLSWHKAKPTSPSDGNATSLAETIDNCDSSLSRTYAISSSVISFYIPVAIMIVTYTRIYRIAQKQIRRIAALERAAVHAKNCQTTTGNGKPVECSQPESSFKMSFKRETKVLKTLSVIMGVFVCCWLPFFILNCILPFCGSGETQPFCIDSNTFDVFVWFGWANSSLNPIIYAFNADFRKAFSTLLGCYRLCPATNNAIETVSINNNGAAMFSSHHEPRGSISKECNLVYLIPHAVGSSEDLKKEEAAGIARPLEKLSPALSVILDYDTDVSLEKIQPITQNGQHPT

Activity change, negative = inhibition, active:
Cc1ccccc1NC(=O)Cc1nc(COC(=O)c2ccc(C(F)(F)F)cc2)cs1 -34.6%
COc1cc(CN(C(=O)c2ccccc2Br)c2ccccn2)cc(OC)c1OC -66.6%
Cc1ccc(CCn2c3c(c4ccccc42)CN(C)CC3)cn1 -37.8%
CCn1cc(CN2CCC(C(=O)Nc3cccc(-c4cccc(Cl)c4)c3)CC2)cn1 -38.6%
CN(CC1CCCO1)S(=O)(=O)c1ccc(C(=O)Nc2ccc(F)cc2)cc1 (centres undefined) -41.6%
COc1cc(C(=O)OCc2ccc([N+](=O)[O-])cc2)cc(OC)c1OC -36.8%
CSCCC(NC(=O)c1ccccc1)C(=O)N1CCCCCCC1 (centres undefined) -32.7%
CC1CCN(S(=O)(=O)c2ccc3c(ccn3CCC(=O)NCc3ccc(N(C)C)cc3)c2)CC1 -72.7%
CCn1nc(C)c(NC(=O)/C=C/c2ccc(OC)c(COc3ccc(Br)cc3)c2)c1C -39.8%
Cc1ccc2nc(-c3ccc(SCC(=O)Nc4cc(C)on4)nc3)[nH]c2c1 -40.5%
CC1CCN(c2ccc([N+](=O)[O-])c(SCCO)c2)CC1 -30.7%
O=C(C1=C(O)C(=O)N(Cc2ccccc2)C1c1ccco1)c1ccco1 (centres undefined) -36.2%
CCOC(=O)N1CCN(C(=O)c2ccc(S(=O)(=O)Nc3cccc(C(F)(F)F)c3)cc2)CC1 -41.7%
CN(C(=O)CN(CCO)CC(=O)N(C)C(C)(C)Cc1ccccc1)C(C)(C)Cc1ccccc1 -97.3%
CCc1ccc2nc(N(CCCN(C)C)C(=O)c3ccc4c(c3)OCCO4)sc2c1 -34.9%
Fc1ccc(CNc2nc3ccccc3n3nnnc23)cc1 -50.2%

Activity change, negative = inhibition, inactive:
COc1cc(C(=O)NNC(=O)c2ccc(S(=O)(=O)N3CCCCC3)cc2)cc(OC)c1OC -4.12%
CC1CN(CCCOc2ccccc2-c2ccccc2)CC(C)O1 (centres undefined) 13.9%
O=C(Nc1ccc(N2CCN(C(=O)c3cccs3)CC2)cc1)c1cccnc1Cl 2.63%
Oc1ccc(Cl)cc1C1C=C(c2ccc3c(c2)OCO3)NC(c2c(F)cccc2Cl)N1 (centres undefined) -6.98%
CCOC(=O)c1cnc2c(C)cc(C)cc2c1Nc1ccc(N2CCOCC2)cc1 15.4%
Cc1ccc(NC(=O)CN2C(=O)CC(C)Sc3ccccc32)c(C)c1 (centres undefined) 5.35%
CCc1ccc(C(=O)CC2(O)C(=O)N(CCc3ccccc3)c3ccc(Br)cc32)cc1 (centres undefined) 6.36%
COc1ccc(OC)c(NC(=O)CN2CCCN(Cc3cc(C)ccc3C)S2(=O)=O)c1 2.17%
COc1ccc(NS(=O)(=O)c2ccc(N3CCN(CCO)CC3)c([N+](=O)[O-])c2)cc1 -20.8%
Cc1ccccc1OCCSc1nc2ccc(NC(=O)c3ccco3)cc2s1 -30%
COC(=O)c1cnn(-c2ccc(C(=O)Nc3ccc(OC(F)(F)F)cc3)cc2)c1N -10.8%
COc1ccc(Cl)cc1C(=O)OCC(=O)NCc1cccs1 -19.7%
COc1ccc(C2Sc3ccccc3NC3=C2C(=O)c2ccccc23)c(OC)c1OC (centres undefined) -5.17%
CCOC(=O)CCC(=O)OCC(=O)NC(C)C1CC2CCC1C2 (centres undefined) -3.11%
CCOC(=O)c1ccccc1NC(=O)c1nn(-c2ccc(OC)c(Cl)c2)c(=O)c2c1c1ccccc1n2C 5.56%
O=c1cc2nc(-c3ccccc3)nc(SCCOc3ccc(Cl)cc3)n2[nH]1 -2.6%
COc1ccc(Cl)cc1NC(=O)CCC(=O)c1ccc(C)cc1 0.782%
COC(=O)c1ccc(NC(=O)c2cccc3c2C(=O)N(C2CCCCC2)C3)cc1 -12%
Cc1ccc([C@@H]2CC=C(C(=O)O)[C@H](c3cccc(Cl)c3)N2S(=O)(=O)c2ccc(C)cc2)cc1 -12.2%
COCCCn1c(Cc2csc(Nc3cccc(Cl)c3)n2)nnc1SCC(=O)OC1CCCCC1 12.9%
NS(=O)(=O)c1ccc(CCNC(=O)CCCCCn2c(=O)[nH]c3ccccc3c2=O)cc1 5.32%
Cc1ccc(C(=O)Nc2ccccc2F)cc1S(=O)(=O)N1CCOCC1 -16.7%
O=C(NCCc1ccc(Cl)cc1)c1cccc(N2CCCC2=O)c1 -8.26%
O=C(CSc1ccccc1)Nc1cccc(S(=O)(=O)N2CCOCC2)c1 -24.4%
Cc1cccc(C(=O)Nc2ccc(S(=O)(=O)N3CCCCC3c3cccnc3)cc2)c1 (centres undefined) -26.5%
CCOc1ccccc1CNC(=O)Nc1cn(CC(C)C)c(=O)c2ccccc12 -9.18%
CC1(C)CN=C(N2CCN(c3ncnc4sc5c(c34)CCCC5)CC2)S1 -2.14%
O=c1c2ccccc2[nH]c(=S)n1CCN1CCC(=C(c2ccc(F)cc2)c2ccc(F)cc2)CC1 -22.1%
CCOc1ccc(-c2noc(CCC(=O)NC3CCCC3)n2)cc1OC 5.22%
CCCC(=O)Nc1ccc2oc(-c3ccc(O)c(Br)c3)nc2c1 -6.2%
CCOc1cc(C(=O)NCCc2csc3nc(-c4ccc(C)cc4)nn23)cc(OCC)c1OCC 3.63%
N/C(=N\S(=O)(=O)c1ccc(Cl)cc1)N1CCOCC1 -7.63%
OCc1ccc(OCCCOc2cccc3cccnc23)cc1 -4.17%
COc1ccccc1N1CCN(C2C(=O)c3ccccc3N2C(C)=O)CC1 (centres undefined) -1.14%
COc1ccccc1CNC(=O)C(Cc1ccccc1)NS(=O)(=O)c1ccc2c(c1)oc(=O)n2C (centres undefined) 3.15%
N#C/C(=C\c1cccc(F)c1)c1nc(-c2cc3c(ccc4ccccc43)oc2=O)cs1 -2.97%
Nn1c(SCC(=O)NC2CCCC2)nnc1-c1ccccc1F 10.8%
Cc1nc(N)[nH]c(=O)c1Oc1cccc(C(F)(F)F)c1 7.25%
CCCCC(CCC(=O)Nc1ccc(C(=O)OCC)cc1)C(=O)O (centres undefined) -5.38%
COC(=O)c1ccccc1NC(=O)CSc1nnnn1C -7.79%
COc1ccccc1CNS(=O)(=O)c1ccc(C)cc1 -13.9%
Cc1ccc(NC(=O)CSc2nc3c(c(=O)[nH]2)CN(Cc2ccc4c(c2)OCO4)CC3)cc1C 11.3%
CC(C)(C)N1C(=O)[C@H]2[C@@H](c3ccc(Br)cc3)N3C(=O)N(c4cccc(Cl)c4)C(=O)[C@@]3(C)[C@H]2C1=O -17.7%
O=C(CSc1ccc(-c2ccccc2)nn1)NCC1CCCO1 (centres undefined) 5.37%
CC(C)S(=O)(=O)c1oc(-c2ccc(F)cc2)nc1S(=O)(=O)c1ccc(F)cc1 6.44%
CCc1ccc(NC(=O)Cn2c(=O)n(CCC(=O)NCc3ccc4c(c3)OCO4)c(=O)c3ccccc32)cc1 6.37%
CCC1=Nc2cc(C(=O)NCCCN3CCOCC3)ccc2Sc2ccc(Br)cc21 11%
COc1ccc(C(=O)NC(=S)Nc2ccccc2N2CCN(S(C)(=O)=O)CC2)cc1OC -7.6%
COc1cccc(-n2c(=O)c3c(C)c(C(=O)N(C)C)sc3n(Cc3cccc(C)c3)c2=O)c1 4.64%
CCN1CCCC1CNC(=O)c1cc2c(=O)n(C)c3ccccc3c2n1C (centres undefined) -10.7%
CCn1cc(C(=O)N/N=C(/C)c2ccc(F)cc2)c(=O)c2cc(F)c(N3CCCC3)cc21 1.71%
Clc1ccc(-c2cc(COc3ccccc3)no2)cc1Cl 1.76%
CCc1ccc(NC(=O)c2nn(-c3ccc(C)cc3)c(=O)n(C)c2=O)cc1 -19.1%
Cc1ccc(-n2nc(C)c3c(C)cc(=O)n(CC(=O)Nc4ccc(C(C)C)cc4)c32)cc1 14.4%
COc1cc(NS(=O)(=O)c2ccc(NC(=O)CN3C(=O)c4ccccc4C3=O)cc2)ncn1 11.7%
Cc1cc(C)cc(NS(=O)(=O)c2ccc(-c3cc(C)no3)s2)c1 -9.8%
CSc1ncc(Cl)c(C(=O)Nc2ccc(S(=O)(=O)N3CCCC(C)C3)cc2)n1 (centres undefined) -5.19%
CN1c2ccc(Cl)cc2-c2nc(SCC(=O)Nc3cc(F)ccc3F)ncc2S1(=O)=O 24.7%
CCc1nc2cccnc2n1-c1ccc(CC(=O)Nc2c(C)cccc2C)cc1 0.844%
O=C(NC1CCN(Cc2ccccc2)CC1)c1ccc(Oc2cc(Cl)cc(Cl)c2)o1 -10.1%
COc1ccc(-c2cccc(NS(=O)(=O)c3cc(C)c(OC)c(C)c3C)c2)nn1 -20.7%
Cc1cc(C(=O)NC2CCN(Cc3ccccc3)CC2)n[nH]1 -5.73%
O=C(Nc1ccccc1)O/N=C1/CCCc2occc21 7.6%
CC(C)c1ccc(NC(=O)C2CCN(c3nc(-c4ccc(C(C)C)cc4)no3)CC2)cc1 -20.6%
O=C(NCc1ccco1)c1cc2sccc2n1Cc1ccc(F)cc1 -8.06%
Cc1nc(SCCOc2ccc(Cl)cc2)[nH]c(=O)c1Cc1ccccc1 -8.51%
COC(=O)c1ccccc1NC(=O)Cn1c(=O)n(-c2cccc(C(F)(F)F)c2)c(=O)c2c(C)c(C)sc21 0.199%
Cc1cc(C)cc(OCC(=O)Nc2ccc(S(=O)(=O)Nc3ccccn3)cc2)c1 -0.845%
O=C(Nc1ccc(O)c(-c2nc3ccccc3o2)c1)c1ccc(-c2cccc(Cl)c2)o1 8.95%
CC(C)(C)NCCCOc1ccc(Cl)cc1C(C)(C)C -4.49%
Cc1ccccc1NC(=O)Cn1cc(C(=O)c2cccs2)c2ccccc21 -14.9%
Cc1ccc2[nH]cc(CCNC(=O)c3ccc([N+](=O)[O-])cc3)c2c1 -29.3%
COC(=O)c1ccc(NC(=O)C(C)N2C(=O)c3ccccc3C2=O)cc1 (centres undefined) -2.2%

— PubChem BioAssay AID504652 (National Center for Advancing Translational Sciences (NCATS), 2011)
